For orientation: AC50 means the concentration giving half of the maximal activity seen.

The structures appear in SMILES notation. Records with an inconclusive call do not appear. The source made the active and inactive calls. The calls were made as follows, unless noted: active = hit-call score of the fitted dose curve at least 0.9, where 1 is the maximum; inconclusive = response in the unintended direction; inactive = score below 0.9.

A short description of assay [1]: Tanguay_ZF_120hpf_MORT_legacy: (Legacy) Oregon State University Tanguay Lab 120 Hour Post-fertilization zebrafish Assay for Mortality (AID 2283633). Summed up:
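Dechorionated Tropical 5D wild-type zebrafish embryos, one per well from 6 hpf, static exposure in 0.64% DMSO at 28C until 120 hpf. Mortality scored as binary by brightfield microscopy at 24 and 120 hpf.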

The nature of assay [2]: Tanguay_ZF_120hpf_YSE_legacy: (Legacy) Oregon State University Tanguay Lab 120 Hour Post-fertilization zebrafish Assay for Yolk Sac Edema (AID 2283634).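 As to AC50: actives raise the incidence of yolk sac edema above the DMSO baseline.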 In a few lines:
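Dechorionated Tropical 5D wild-type zebrafish embryos were exposed statically, one per well, from 6 to 120 hpf at 28C in 0.64% DMSO. Yolk sac edema was scored present/absent by brightfield at 120 hpf, and dead embryos were excluded.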

Assay [3] is described as follows: Tanguay_ZF_120hpf_AXIS_legacy: (Legacy) Oregon State University Tanguay Lab 120 Hour Post-fertilization zebrafish Assay for Body Axis Malformation (AID 2283635).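 As to AC50: potency for an increased fraction of larvae scored with body axis malformation.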 Summed up:
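Dechorionated wild-type Tropical 5D zebrafish embryos, one per well, statically exposed from 6 hpf to 120 hpf at 28C in 0.64% DMSO final. Body axis malformation scored present/absent by brightfield microscopy at 120 hpf; dead embryos excluded.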

A short description of assay [4]: Tanguay_ZF_120hpf_SNOU_legacy: (Legacy) Oregon State University Tanguay Lab 120 Hour Post-fertilization zebrafish Assay for Snout Malformation (AID 2283637). In a few lines:
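Binary snout-malformation call at 120 hpf in wild-type 5D embryos, chorion removed by pronase, under static exposure from 6 hpf at 28C (0.64% DMSO). Embryos dying by 24 or 120 hpf excluded.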

Assay [5] is described as follows: Tanguay_ZF_120hpf_JAW_legacy: (Legacy) Oregon State University Tanguay Lab 120 Hour Post-fertilization zebrafish Assay for Jaw Malformation (AID 2283638).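 As to AC50: active means more embryos with jaw malformation than DMSO controls.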 In a few lines:
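Dechorionated Tropical 5D wild-type zebrafish embryos, one per well, exposed statically from 6 hpf to 120 hpf at 28C in 0.64% DMSO. Jaw malformation was scored by brightfield microscopy as present or absent. It was not scored in dead embryos.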

Assay [6] can be described thus: Tanguay_ZF_120hpf_PE_legacy: (Legacy) Oregon State University Tanguay Lab 120 Hour Post-fertilization zebrafish Assay for Pericardial Edema (AID 2283640).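 As to AC50: potency for increased incidence of pericardial edema versus DMSO baseline.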 In a few lines: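 Tropical 5D wild-type zebrafish embryos were statically exposed until 120 hpf at 28C, with 0.64% DMSO final. Pericardial edema was scored by brightfield as present or absent; endpoints were not scored in dead embryos.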

Assay [7] in a line: Tanguay_ZF_120hpf_BRAI_legacy: (Legacy) Oregon State University Tanguay Lab 120 Hour Post-fertilization zebrafish Assay for Brain Malformation (AID 2283641). Summed up: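 Tropical 5D wild-type zebrafish embryos exposed statically until 120 hpf at 28C, 0.64% DMSO final, sealed and dark. Brain malformation scored present/absent by brightfield at 120 hpf; dead embryos excluded. Trimethyltin chloride 5uM positive control.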

Assay [8] is described as follows: Tanguay_ZF_120hpf_SOMI_legacy: (Legacy) Oregon State University Tanguay Lab 120 Hour Post-fertilization zebrafish Assay for Somite Malformation (AID 2283647). In a few lines: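 Dechorionated Tropical 5D wild-type zebrafish embryos, one per well from 6 hpf, statically exposed at 28C to 120 hpf in 0.64% DMSO; somite malformation scored present/absent by brightfield; trimethyltin 5 uM positive control; dead embryos not scored.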

The nature of assay [9]: Tanguay_ZF_120hpf_PFIN_legacy: (Legacy) Oregon State University Tanguay Lab 120 Hour Post-fertilization zebrafish Assay for Pectoral Fin Malformation (AID 2283648).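 Also: each larva judged yes or no for fin defect by brightfield with dead larvae skipped.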 Summed up: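 Pectoral fin malformation was recorded as a binary endpoint at 120 hpf in wild-type Tropical 5D larvae, which had been dechorionated and exposed statically from 6 hpf at 28C in 0.64% DMSO. Dead embryos were excluded.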

Assay [10] is described as follows: Tanguay_ZF_120hpf_CFIN_legacy: (Legacy) Oregon State University Tanguay Lab 120 Hour Post-fertilization zebrafish Assay for Caudal Fin Malformation (AID 2283649). Summed up:
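Dechorionated Tropical 5D wild-type embryos, one per well from 6 hpf, static exposure to 120 hpf at 28C in 0.64% DMSO. Caudal fin malformation scored by brightfield as present/absent; not scored in dead embryos.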

The nature of assay [11]: Tanguay_ZF_120hpf_PIG_legacy: (Legacy) Oregon State University Tanguay Lab 120 Hour Post-fertilization zebrafish Assay for Pigmentation Malformation (AID 2283650). Summed up:
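Pigment malformation recorded as a binary call at 120 hpf in zebrafish (Tropical 5D) exposed singly from 6 hpf after pronase dechorionation. Static, sealed, 28C exposure, 0.64% DMSO; mortality excludes scoring; positive-direction fit against DMSO.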

The nature of assay [12]: Tanguay_ZF_120hpf_CIRC_legacy: (Legacy) Oregon State University Tanguay Lab 120 Hour Post-fertilization zebrafish Assay for Circulatory Malformation (AID 2283651). In a few lines:
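Binary circulatory malformation call at 120 hpf by brightfield imaging of zebrafish larvae; chorion removed at 4 hpf, static exposure from 6 hpf in sealed dark plates at 28C, final DMSO 0.64%; non-mortality endpoints skipped if embryo died.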

Assay [13] can be described thus: Tanguay_ZF_120hpf_SWIM_legacy: (Legacy) Oregon State University Tanguay Lab 120 Hour Post-fertilization zebrafish Assay for Swim Bladder Malformation (AID 2283654).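 Also: swim bladder malformation in each larva scored yes or no under brightfield.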 Summed up: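 Scoring is binary for swim bladder defects at 120 hpf, by brightfield inspection of zebrafish larvae. Embryos were exposed singly from 6 hpf after pronase dechorionation, at 28C with 0.64% DMSO; mortality excluded scoring.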

Assay [14] is described as follows: Tanguay_ZF_120hpf_NC_legacy: (Legacy) Oregon State University Tanguay Lab 120 Hour Post-fertilization zebrafish Assay for Notochord and Tail Malformation (AID 2283656). Summed up: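 Binary scoring of notochord distortion by brightfield microscopy; embryos dying were not scored. Wild-type Tropical 5D embryos, chorion removed, exposed singly and statically from 6 to 120 hpf, 28C, sealed, 0.64% DMSO.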

A short description of assay [15]: Tanguay_ZF_120hpf_EYE_legacy: (Legacy) Oregon State University Tanguay Lab 120 Hour Post-fertilization zebrafish Assay for Eye Malformation (AID 2283636).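 Also: binary presence or absence of eye malformation scored by brightfield in 120 hpf larvae.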 In a few lines:
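Binary brightfield scoring of eye defects at 120 hpf after static exposure from 6 hpf of single pronase-dechorionated wild-type embryos (28C, 0.64% DMSO). Non-mortality endpoints omitted where embryos died; fit vs DMSO.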

Read-out in assay [16]: kallikrein-3 (KLK3), KLK3 (gene 354)
In words: LTEA_HepaRG_KLK3: Life Technologies and Expression Analysis (LTEA) Assay for kallikrein-3 (KLK3) using HepaRG (AID 2283652; active = hit-call score of the fitted dose curve at least 0.9, where 1 is the maximum; inactive = score below 0.9). The settings on record: mRNA level, 48 h; actives raise or lower the signal. In a few lines: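 KLK3 transcript levels were measured by TaqMan qRT-PCR with normalisation to three housekeeping genes. HepaRG cultures received chemicals for 48 h at up to 100 uM (half-log, 8 points, 0.5% DMSO vehicle), fitted in both directions against DMSO.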

Read-out in assay [17]: solute carrier (SLC22A6), SLC22A6 (gene 9356)
In words: LTEA_HepaRG_SLC22A6: Life Technologies and Expression Analysis (LTEA) Assay for solute carrier (SLC22A6) using HepaRG (AID 2283653; active = hit-call score of the fitted dose curve at least 0.9, where 1 is the maximum; inactive = score below 0.9). The settings on record: mRNA level, 48 h; actives raise or lower the signal. In a few lines:
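Differentiated HepaRG cells exposed 48 h in serum-free induction medium to 8 half-log concentrations, top 100 uM, in 0.5% DMSO; SLC22A6 mRNA by Fluidigm qRT-PCR normalized to ACTB, GAPDH, POLR2A, fitted bidirectionally versus DMSO.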

Assay [18] can be described thus: Tanguay_ZF_120hpf_TRUN_legacy: (Legacy) Oregon State University Tanguay Lab 120 Hour Post-fertilization zebrafish Assay for Truncated Body (AID 2283655). In a few lines:
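Dechorionated Tropical 5D wild-type embryos placed singly from 6 hpf and statically exposed to 120 hpf at 28C, final DMSO 0.64%. Truncated body scored as present/absent by brightfield; not scored in dead embryos.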

Read-out in assay [19]: solute carrier (SLC10A1), SLC10A1 (gene 6554)
Put plainly: LTEA_HepaRG_SLC10A1: Life Technologies and Expression Analysis (LTEA) Assay for solute carrier (SLC10A1) using HepaRG (AID 2283657; active = hit-call score of the fitted dose curve at least 0.9, where 1 is the maximum; inactive = score below 0.9). To be noted: mRNA level, 48 h; actives raise or lower the signal. Summed up: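 SLC10A1 transcript measured by TaqMan qRT-PCR, housekeeping-normalised, after 48 h chemical treatment of human HepaRG cells. Eight concentrations (half-log, max 100 uM, 0.5% DMSO vehicle) in duplicate; fitted bidirectionally against DMSO baseline.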

Regarding `C#CCOS(=O)OC1CCCCC1Oc1ccc(C(C)(C)C)cc1` (stereo not given), the result in assay [1], in assay [2], in assay [3], in [4], in assay [5] and in [6] was inactive. For the same molecule, the outcome in assay [7], in [8], in assay [9], in assay [10], in assay [11] and in [12] was inactive. For the same molecule, the result in [13] and in assay [14] was inactive.

Consider `C=CC1(C)OC(=O)N(c2cc(Cl)cc(Cl)c2)C1=O` (stereo not given), for which the outcome in [1], in assay [2], in [3], in assay [15], in assay [4] and in assay [5] was inactive. The result in assay [6], in [7], in assay [8], in assay [10], in assay [11] and in assay [12] was inactive. The molecule was called inactive in assay [16], in assay [17], in assay [13], in [18] and in [14]. For the same molecule, the concentration at half-maximal activity (AC50) in [19] was 77.2 µM (active).

As for `CCOC(=O)CC(SP(=S)(OC)OC)C(=O)OCC` (stereo not given), the molecule was called inactive in [1], in assay [7], in [12] and in assay [14]. In addition, the AC50 in [2] is 37.4 µM (active); in [3], 34.6 µM (active); in assay [15], 38.7 µM (active); in assay [4] it was 38.1 µM (active); in assay [5] it was 33.7 µM (active); in assay [6], 37 µM (active). Moreover, the AC50 in [8] was 32 µM (active); in assay [9] it was 34 µM (active); in assay [10], 36.2 µM (active); in assay [13], 28.8 µM (active); in assay [18], 34.2 µM (active).

For the molecule `COc1cnc(OC)n2nc(NS(=O)(=O)c3c(OCC(F)F)cccc3C(F)(F)F)nc12`, the molecule was called inactive in assay [1], in assay [3], in assay [15], in assay [4], in assay [5] and in [6]. The call in [8], in assay [9], in [10], in [11], in [12] and in [13] was inactive. Also, the outcome in assay [18] and in assay [14] was inactive.

As to `O=C(Nc1ccccc1)Nc1ccnc(Cl)c1`, the outcome in [1], in [2], in [3], in [5], in assay [7] and in assay [8] was inactive. Moreover, the call in [10], in [11], in assay [12], in assay [13] and in assay [14] was inactive. For the same molecule, in [6], the half-maximal activity concentration (AC50) is 50.5 µM (active).

For the molecule `C=CCC1=C(C)[C@@H](OC(=O)[C@@H]2[C@@H](C=C(C)C)C2(C)C)CC1=O`, the call in assay [1], in [2], in assay [15], in assay [6], in [7] and in assay [8] was inactive. Besides, the result in assay [9], in assay [10], in assay [11], in [12], in [13] and in assay [14] was inactive.

Take `N#Cc1nn(-c2c(Cl)cc(C(F)(F)F)cc2Cl)c(N)c1S(=O)C(F)(F)F` (stereo not given): the outcome in assay [1], in assay [15], in assay [4], in assay [5], in assay [6] and in [7] was inactive. For the same molecule, the result in [9], in assay [10], in [11], in assay [12], in assay [13] and in assay [18] was inactive. Besides, the call in assay [14] was inactive. Besides, the AC50 in [2] is 0.0235 µM (active); in assay [3] it was 4.62 µM (active).

(Values after PubChem BioAssay (EPA / NIEHS).)
